Experimental findings from PubChem BioAssay (NCATS) are described below.

Test [1] has as its target Calcium and integrin-binding protein 1 (Homo sapiens) (UniProt Q99828). As to the kind of experiment: Primary qHTS for Identification of Calcium Integrin Binding Protein 1 (CIB1) Competitor (AID 1508620).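 Also: GST tagged CIB1 binding a fluorescein labelled alphaIIb integrin peptide tracer; top concentration of the series differs between compounds.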 In a few lines: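 CIB1-GST (1 uM final) and compound incubated 15 min at room temperature before adding FITC-alphaIIb peptide tracer (100 nM final). Competition for binding read by fluorescence polarization (ex 480, em 540) after another 15 min at room temperature.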
For orientation: Quantitative high-throughput screening tests each substance at several concentrations.

The nature of test [2]: Primary qHTS for small molecule stabilizers of the endoplasmic reticulum resident proteome: Secreted ER Calcium Modulated Protein (SERCaMP) assay (AID 1508630). The method in brief: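 The SH-SY5Y reporter protocol was run at 3 concentrations up to 38.3 uM (primary) or 11 concentrations (follow-up): 16 h compound, 100 nM thapsigargin for 4 h, then extracellular luciferase luminescence.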

A short description of test [3]: A High-Content qHTS Against Drug Library for the Identification of Small Molecules that Inhibit DYT1 Early Onset Primary Dystonia-Associated Cell Pathology (AID 1645839; calls by dose curve; also: series mostly up to about 46 µM). The method in brief: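 High-content imaging quantified EGFP-TorsinA mislocalization in HEK293-derived cells inducibly expressing DYT1 mutant torsinA, after 48 h exposure to compound given together with tetracycline induction. Cell count served as a toxicity channel alongside %pathology.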

The target of test [4] is Cytochrome P450 2D6 (Homo sapiens) (UniProt P10635). As to the kind of experiment: Cytochrome P450 family 2 subfamily D member 6 (CYP2D6) small molecule antagonists: luciferase biochemical (cell-free) qHTS assay (AID 1645840; active = well fitted curve in the direction sought with a large enough effect in the repeat runs; an effect the other way counts as inactive or inconclusive; also: nearly all actives have a fitted effect of over 55% in size; also: potency is read from the fitted curve at half-maximal effect). In a few lines:
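P450-Glo CYP2D6 system: proluciferin substrate converted by enzyme to luciferin, read by luminescence proportional to activity. Enzyme-substrate mix with compound 10 min at room temperature, then NADPH regeneration 1 h before detection reagent.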

The target in test [5] is Cytochrome P450 2C9 (Homo sapiens) (UniProt P11712). As to the kind of experiment: Cytochrome P450 family 2 subfamily C member 9 (CYP2C9) small molecule antagonists: luciferase biochemical (cell-free) qHTS assay (AID 1645842; active = well fitted curve in the direction sought with a large enough effect in the repeat runs; an effect the other way counts as inactive or inconclusive; also: nearly all actives have a fitted effect of over 55% in size; also: potency is read from the fitted curve at half-maximal effect). In a few lines: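 P450-Glo CYP2C9 system: proluciferin substrate with enzyme in mix containing 0.4% BSA, 10 min at room temperature, then NADPH regeneration solution added and incubated 1 h at 37C. Detection reagent stopped reaction; luminescence read after 20 min as RLU.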

Structures are written as SMILES. Records with an inconclusive call do not appear. The source made the active and inactive calls. Unless noted, calls follow the shape of the dose curve; as a rule, active = well fitted curve in the direction sought with a large enough effect; inconclusive = small, poorly fitted or top-dose-only effect, or another doubt; inactive = no such curve, though single readings can be large; an effect the other way counts as inactive or inconclusive.

Chain of Calcium and integrin-binding protein 1 (Homo sapiens) (Q99828 whole entry, looked up): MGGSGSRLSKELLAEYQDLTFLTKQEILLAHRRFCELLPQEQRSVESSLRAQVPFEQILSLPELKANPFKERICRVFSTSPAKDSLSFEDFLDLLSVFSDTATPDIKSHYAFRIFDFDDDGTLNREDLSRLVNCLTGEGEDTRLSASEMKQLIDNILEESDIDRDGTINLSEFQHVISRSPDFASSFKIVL
Chain of Cytochrome P450 2D6 (Homo sapiens) (P10635 whole entry, looked up): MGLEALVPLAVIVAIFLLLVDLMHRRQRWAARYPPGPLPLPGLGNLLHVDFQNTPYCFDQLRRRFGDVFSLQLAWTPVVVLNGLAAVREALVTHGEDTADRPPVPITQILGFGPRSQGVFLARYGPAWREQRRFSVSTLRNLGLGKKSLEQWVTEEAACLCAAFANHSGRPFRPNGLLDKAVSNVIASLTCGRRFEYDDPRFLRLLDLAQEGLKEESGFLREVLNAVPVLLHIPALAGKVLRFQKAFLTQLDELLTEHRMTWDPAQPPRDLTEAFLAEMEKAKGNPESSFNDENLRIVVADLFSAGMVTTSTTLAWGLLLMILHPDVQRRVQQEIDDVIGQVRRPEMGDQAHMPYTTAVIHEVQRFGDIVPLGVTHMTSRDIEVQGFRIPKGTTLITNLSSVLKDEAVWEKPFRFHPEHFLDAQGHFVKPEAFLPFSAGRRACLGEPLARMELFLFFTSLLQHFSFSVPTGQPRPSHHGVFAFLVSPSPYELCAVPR
Chain of Cytochrome P450 2C9 (Homo sapiens) (P11712 whole entry, looked up): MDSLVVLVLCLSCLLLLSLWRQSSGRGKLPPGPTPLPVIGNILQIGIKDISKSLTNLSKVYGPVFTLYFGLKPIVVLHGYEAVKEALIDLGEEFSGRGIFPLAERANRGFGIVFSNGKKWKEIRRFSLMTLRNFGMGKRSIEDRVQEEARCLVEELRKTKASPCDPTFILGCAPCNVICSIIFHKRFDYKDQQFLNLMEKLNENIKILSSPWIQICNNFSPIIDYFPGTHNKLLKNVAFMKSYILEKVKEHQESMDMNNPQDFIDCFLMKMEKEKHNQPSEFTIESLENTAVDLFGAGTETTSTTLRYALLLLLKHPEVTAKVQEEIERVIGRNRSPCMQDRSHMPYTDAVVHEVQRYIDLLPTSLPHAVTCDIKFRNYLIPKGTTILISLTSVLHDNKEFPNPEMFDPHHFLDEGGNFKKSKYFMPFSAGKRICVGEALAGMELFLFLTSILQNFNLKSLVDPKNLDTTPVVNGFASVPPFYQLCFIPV

Regarding `O=C(O)CCc1nc2ccccc2[nH]1`, the Potency entry in test [1], in test [2], in test [3], in test [4] and in test [5] was “inactive” throughout.
In the case of `CC(=O)O[C@H]1C[C@@H]2CC[C@@H]3[C@H](CC[C@@]4(C)[C@H]3C[C@H]([N+]3(C)CCCCC3)[C@@H]4OC(C)=O)[C@@]2(C)C[C@@H]1N1CCCCC1`, the Potency entry in test [1], in test [2], in test [3] and in test [5] was “inactive” in each case.
For `Cc1c(-c2ccccc2)oc2c(C(=O)OCCN3CCCCC3)cccc2c1=O`, the Potency result in test [1], in test [2], in test [3] and in test [5] was “inactive” throughout. Also, the Potency in test [4] was 3.89 µM (active).
As to `OCc1ccccn1`, the Potency result in test [1], in test [2], in test [3], in test [4] and in test [5] was “inactive” each time.
On to `CN(C)CCN1C(=O)c2ccccc2N(C)c2ccccc21`, for which the Potency result in test [1], in test [2], in test [3] and in test [5] was “inactive” in each case.
Take `O=C1C(O)=C(O)C(=O)C(O)=C1O`: the Potency entry in test [1], in test [2], in test [3], in test [4] and in test [5] was “inactive” in each case.
For the compound `Nc1nc(N)c(-c2ccccc2)s1`, the Potency result in test [1], in test [2], in test [3] and in test [5] was “inactive” throughout.
As for `CCc1ccc(C(=O)C(C)CN2CCCCC2)cc1` (centres undefined), the Potency result in test [1], in test [2], in test [3] and in test [5] was “inactive” each time. Further, in test [4], the Potency is 0.871 µM (active).
As for `NS(=O)(=O)c1cc2c(cc1Cl)NC(CC1CCCC1)NS2(=O)=O` (centres undefined), the Potency result in test [1], in test [2], in test [3] and in test [5] was “inactive” in each case.
In the case of `O=C1OC(CN2CCOCC2)CN1/N=C/c1ccc([N+](=O)[O-])o1` (centres undefined), the Potency result in test [1], in test [2], in test [3] and in test [5] was “inactive” throughout.
On to `CCCCOC(=O)CC(CC(=O)OCCCC)(OC(C)=O)C(=O)OCCCC`, for which the Potency entry in test [1], in test [2], in test [3] and in test [4] was “inactive” each time. The Potency in test [5] is 1.74 µM (active).
For the compound `CCCCCCCCCCCCSCCOCCO`, the Potency result in test [1], in test [2] and in test [3] was “inactive” throughout. Moreover, the Potency in test [5] was 12.3 µM (active).
In the case of `OC(C#CCN1CCCC1)(c1ccccc1)c1ccccc1`, the Potency result in test [1], in test [2] and in test [3] was “inactive” throughout. The Potency in test [4] was 12.3 µM (active); in test [5], 8.71 µM (active).
